According to the supplement of paper PMC10105736:
Unmarked numbers belong to inactive results.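 Rule for the calls: active = MAPPIT score above the 99th percentile of random reference set scores in the same batch; inactive = at or below it.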

Key:
Experiment in all cases: MAPPIT interaction score (arbitrary units); higher = stronger binary interaction signal, active = hit call of the paper
[1] = target: CG15514; details: MAPPIT configuration: N-N
[2] = target: CG15449; details: MAPPIT configuration: N-N; pair source set: Finley_Y2H
[3] = target: CG5946; details: MAPPIT configuration: N-N; pair source set: Finley_Y2H
[4] = target: PHDP; details: MAPPIT configuration: N-N; pair source set: Finley_Y2H
[5] = target: Prim2; details: MAPPIT configuration: N-N; pair source set: Finley_Y2H
[6] = target: CG15482; details: MAPPIT configuration: N-N; pair source set: screen_1
[7] = target: CG33096; details: MAPPIT configuration: N-N; pair source set: Finley_Y2H
[8] = target: CG15443; details: MAPPIT configuration: N-N; pair source set: Curagen_low_conf
[9] = target: Gs1; details: MAPPIT configuration: N-N; pair source set: DPIM
[10] = target: Mpp6; details: MAPPIT configuration: N-N; pair source set: DPIM
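Note: HEK293T cells with Epo stimulation, STAT-responsive firefly luciferase reporter, fold induction versus unstimulated cells divided by the larger fold induction of two negative controls lacking either bait or prey.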

B1: Spt6 (protein)
chain: MAEFLDSEAEESEEEEELDVNERKRLKKLKAAVSDSSEEEEDDEERLREELKDLIDDNPIEEDDGSGYDSDGVGSGKKRKKHEDDDLDDRLEDDDYDLIEENLGVKVERRKRFKRLRRIHDNESDGEEQHVDEGLVREQIAEQLFDENDESIGHRSERSHREADDYDDVDTESDADDFIVDDNGRPIAEKKKKRRPIFTDASLQEGQDIFGVDFDYDDFSKYEEDDYEDDSEGDEYDEDLGVGDDTRVKKKKALKKKVVKKTIFDIYEPSELKRGHFTDMDNEIRKTDIPERMQLREVPVTPVPEGSDELDLEAEWIYKYAFCKHTVSEQEKPESREKMRKPPTTVNKIKQTLEFIRNQQLEVPFIAFYRKEYVKPELNIDDLWKVYYYDGIWCQLNERKRKLKVLFEKMRQFQLDTLCADTDQPVPDDVRLILDSDFERLADVQSMEELKDVHMYFLLNYSHELPRMQAEQRRKAIQERREAKARRQAAAAENGDDAAEAIVVPEPEDDDDPELIDYQLKQASNSSPYAVFRKAGICGFAKHFGLTPEQYAENLRDNYQRNEITQESIGPTELAKQYLSPRFMTTDEVIHAAKYVVARQLAQEPLLRKTMREVYFDRARINIRPTKNGMVLIDENSPVYSMKYVAKKPVSDLFGDQFIKLMMAEEEKLLEITFLEEFEGNACANGTPGDYVEESKALYQLDQFAKHVQEWNKLRAECVQLALQKWVIPDLIKELRSTLHEEAQQFVLRSCTGKLYKWLKVAPYKPQLPPDFGYEEWSTLRGIRVLGLAYDPDHSVAAFCAVTTVEGDISDYLRLPNILKRKNSYNLEEKAQKLADLRKLSDFIKMKKPHIVVIGAESRDAQNIQADIKEILHELETSEQFPPIEVEIIDNELAKIYANSKKGESDFKEYPPLLKQAASLARKMQDPLVEYSQLCDADDEILCLRYHPLQERVPREQLLEQLSLQFINRTSEVGLDINLMVQNSRTINLLQYICGLGPRKGQALLKLLKQSNQRLENRTQLVTVCHLGPRVFINCSGFIKIDTSSLGDSTEAYVEVLDGSRVHPETYEWARKMAIDAMEYDDEETNPAGALEEILESPERLKDLDLDAFAVELERQGFGSKSITLYDIRNELSCLYKDYRTPYTKPSAEELFDMLTKETPDSFYVGKCVTAMVTGFTYRRPQGDQLDSANPVRLDSNESWQCPFCHKDDFPELSEVWNHFDANACPGQPSGVRVRLENGLPGFIHIKNLSDRQVRNPEERVRVSQMIHVRIIKIDIDRFSVECSSRTADLKDVNNEWRPRRDNYYDYVTEEQDNRKVSDAKARALKRKIYARRVIAHPSFFNKSYAEVVAMLAEADQGEVALRPSSKSKDHLTATWKVADDIFQHIDVREEGKENDFSLGRSLWIGTEEFEDLDEIIARHIMPMALAARELIQYKYYKPNMVTGDENERDVMEKLLREEKANDPKKIHYFFTASRAMPGKFLLSYLPKTKVRHEYVTVMPEGYRFRGQIFDTVNSLLRWFKEHWLDPTATPASASASNLTPLHLMRPPPTISSSSQTSLGPQAPYSVTGSVTGGTPRSGISSAVGGGGSSAYSITQSITGYGTSGSSAPGAGVSSSHYGSSSTPSFGAINTPYTPSGQTPFMTPYTPHASQTPRYGHNVPSPSSQSSSSQRHHYGSSSGTGSTPRYHDMGGGGGGGVGGGGGSNAYSMQPHHQQRAKENLDWQLANDAWARRRPQQHQSHQSYHAQQQHHHSQQQPHMGMSMNMGITMSLGRGTGGGGGGGYGSTPVNDYSTGGGHNRGMSSKASVRSTPRTNASPHSMNLGDATPLYDEN
Q: Which results are given for B1?
A: MAPPIT interaction score ([1]; pair source set: screen_1): 2.16; MAPPIT interaction score ([1]; pair source set: screen_2): 1.63

B2: RhoGAP68F (protein)
chain: MDAHSRFAPRLPGPAINPIVDNSDEPQPSLSDLHDFEPKLEFDDTELLAPSPLEKDVMVGDFVLAEDPELEPEEDVNPLEDDFEDQLREQSENFQTPRNKCDFLGTDKQGRHIFGIYASRFPEKSQLEGFVREIIKEIEPFVENDYILVYFHQGLKEDNKPSAQFLWNSYKELDRNFRKNLKTLYVVHPTWFIRVIWNFFSPFISDKFRKKLVYISSLDELRQALGLNKLKLPDNICDLDDKLNPSRKPSTPPPSSNINASRQQQHKMATTHQFGVPLKFIVMNSPCLNSIPPIVRKCVDSLSITGVIDTEGIFRRSGNHSEIMALKERVNRGEDVDLKSVNVHVIAGLLKSFLRDLAEPLLTFELYEDVTGFLDWPKEERSRNVTQLIREKLPEENYELFKYIVEFLVRVMDCEDLNKMTSSNLAIVFGPNFLWSRSTSTSLEEIAPINAFVDFVLQNHKDIYLIDVNQRTVSVD
Q: Which MAPPIT interaction score [2] does the source give for B2 here?
A: 0.0825

Q: And the MAPPIT interaction score [3]?
A: 0.206

Q: And the MAPPIT interaction score [4]?
A: 0.248

Q: What about the MAPPIT interaction score [5] of the same binder?
A: 3.38 (active)

B3: trbd (protein)
chain: MCDTKDDAQKWKCETCTYENYPSSLKCTMCQASKPLLNEDIFRLSPAQESCTVAEEAAAVEVAVMSPTPSSTCYSLQPQSQARQSNVADSEKWPCKVCTYLNWPRSLRCVQCCTKRGGEAIERGKKDMDNEADGDRAGEALQALRISGSEENLANKPVQLIGATASHRLSLSRGIDDATHLNNLANASHNQSQSQHRQPVLQQQMQLQLQPQQQRESSSSAAVPPQQQKQCYVSKWACNSCTYENWPRSIKCSMCGKTREREISGSQNDLHASSSLNSQEENQQQLQQPNVDTVSVNNSFNKKHIYQLGSSETINNCDTLQERQERRQRQIRRQVDWQWLNACLGVVENNYSAVEAYLSCGGNPARSLTSTEIAALNRNSAFDVGHTLIHLAIRFHREEMLPMLLDQISGSGPGIKRVPSYVAPDLAADIRRHFANTLRLRKSGLPCHYVQKHATFALPAEIEELPIPIQEQLYDELLDRDAQKQLETPPPALNWSLEITARLSSRMFVLWNRSAGDCLLDSAMQATWGVFDRDNILRRALADTLHQCGHVFFTRWKEYEMLQASMLHFTLEDSQFEEDWSTLLSLAGQPGSSLEQLHIFALAHILRRPIIVYGVKYVKSFRGEDIGYARFEGVYLPLFWDQNFCTKSPIALGYTRGHFSALVPMEPFTRIDGRRDDVEDVTYLPLMDCELKLLPIHFLTQSEVGNEESMMRQWLDVCVTDGGLLVAQQKLSKRPLLVAQMLEEWLNHYRRIAQVITAPFIRRPQITHYSSDGDSDEE
Q: With B3 as the binder, how does the MAPPIT interaction score [6] read?
A: -0.138

Q: And the MAPPIT interaction score [7]?
A: 0.0624

B4: eEF5 (protein)
chain: MAELDDQFETTDSGASTTYPMQCSALRKNGFVMLKSRPCKIVEMSTSKTGKHGHAKVHMVGIDIFSNKKYEDICPSTHNMDVPNVKREDLQLIAISDDSFLTLMTESGDLREDLKVPEGELGEQLRLDFDSGKDLLCTVLKACGEECVIAIKTNTALDK
Q: How did the MAPPIT interaction score [8] turn out when B4 was run?
A: 0.896

Q: And the MAPPIT interaction score [9]?
A: 0.522

Q: And the MAPPIT interaction score [10]?
A: -0.193
